A selection: hits, their analogues and other compounds. The true share with any hit is near 7.5%.
ELG1 genotox: qHTS screen for small molecules that induce genotoxicity in human embryonic kidney (HEK293T) cells expressing luciferase-tagged ELG1; HEK293T ELG1-luciferase reporter, luminescence, 16 h; Potency, µM (top dose mostly 46 µM), hits mostly activators; hit rate 1.3% among 330,000; AID 504466, 2011; further: nearly all actives have a fitted effect of over 60% in size
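Genotoxicity was scored as increased ELG1-luciferase reporter signal, measured by ONE-Glo luminescence (30 min, room temperature). Compound or vehicle exposure of the HEK293T reporter cells lasted 16 hr at 37°C.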
Rab9 prom act: qHTS Assay for Rab9 Promoter Activators; AID 485297, 2010; Huh7 Rab9 promoter-luciferase reporter, luminescence, 24 h; Potency, µM (doses to about 9.22 µM), most hits filed as activators; hit rate 2.8% among 320,000; further: nearly all actives have a fitted effect of over 60% in size
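Measured in stably transfected Huh7 cells bearing a Rab9 promoter–luciferase construct: 24 h compound treatment at 37 °C, followed by luminescence detection.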
NPC1 promoter act: qHTS Assay for NPC1 Promoter Activators; Huh7 NPC1 promoter luciferase reporter, 24 h; Potency, µM (top dose mostly 9.22 µM), most hits filed as activators; hit rate 2.4% among 320,000; further: nearly all actives have a fitted effect of over 60% in size
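Stably transfected Huh7 (NPC1 promoter→luciferase), 1500 cells/well in Opti-MEM + 10% FBS, 2 h settle, then compound 24 h at 37 °C. Luminescence after 10 min with Amplite reagent.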
FLuc modulator: qHTS profiling assay for firefly luciferase inhibitor/activator using purifed enzyme and Km concentrations of substrates (counterscreen for miR-21 project); Luciferin 4-monooxygenase (Photinus pyralis), P08659; purified FLuc, Km substrates, luminescence inhibition; Potency, µM (highest dose often 57.5 µM), most hits filed as inhibitors; hit rate 6.9% among 360,000; AID 588342, 2011; further: nearly all actives have a fitted effect of over 55% in size
Target sequence (P08659 whole entry, looked up): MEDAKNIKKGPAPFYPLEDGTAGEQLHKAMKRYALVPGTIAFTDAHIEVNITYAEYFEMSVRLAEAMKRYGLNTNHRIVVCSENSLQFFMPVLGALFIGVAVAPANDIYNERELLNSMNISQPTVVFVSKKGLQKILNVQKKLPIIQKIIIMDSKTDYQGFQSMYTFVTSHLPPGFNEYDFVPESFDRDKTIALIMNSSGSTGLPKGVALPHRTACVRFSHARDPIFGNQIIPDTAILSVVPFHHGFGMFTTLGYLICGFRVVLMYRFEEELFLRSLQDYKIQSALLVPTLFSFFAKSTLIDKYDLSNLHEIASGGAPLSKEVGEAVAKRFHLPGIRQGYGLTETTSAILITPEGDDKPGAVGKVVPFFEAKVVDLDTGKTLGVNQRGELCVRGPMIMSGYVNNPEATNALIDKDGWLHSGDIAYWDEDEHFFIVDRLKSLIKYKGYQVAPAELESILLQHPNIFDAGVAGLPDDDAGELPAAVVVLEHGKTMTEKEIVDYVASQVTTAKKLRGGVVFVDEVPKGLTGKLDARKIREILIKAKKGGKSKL
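Biochemical qHTS of compounds, final roughly 60 µM downward over six points, against 10 nM purified firefly luciferase using Km concentrations of substrates (10 uM D-luciferin, 10 uM ATP) in Tris acetate pH 7.5 buffer; luminescence output.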
SMN2 splice enh: qHTS Assay for Enhancers of SMN2 Splice Variant Expression | HEK293 SMN2-luciferase splicing reporter, luminescence, 30-36 h | hit rate 2.8% among 210,000 | Potency, µM (series often up to 46.1 µM), actives largely listed as activators; further: nearly all actives have a fitted effect of over 55% in size
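qHTS luciferase splicing reporter: luminescence rises when SMN2 exon 7 is included in transfected HEK293 cells. Compound exposure lasted 30-36 h at 37C, with 4.5 mM final sodium butyrate as control, followed by a ONE-Glo read.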
Luc counter: Counterscreen for Luciferase (Kinase-Glo TM) Inhibition; Potency, µM (doses to about 38.3 µM), hits mostly inhibitors; hit rate 0.28% among 200,000; Kinase-Glo luciferase, ATP luminescence, 8 min; further: nearly all actives have a fitted effect of over 60% in size
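Recombinant Kinase-Glo luciferase, 10 uM ATP (linear range), luciferin; imidazole pH 7.2 / KCl / MgCl2 / Tween / BSA buffer; 8 min RT; luminescence.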
Hits are given with their value; - = inactive; ? = inconclusive; . = no result given; [ ] = remark or other dose. The call rests on the fitted dose curve; in most records, active means well fitted curve in the direction sought with a large enough effect; inconclusive means small, poorly fitted or top-dose-only effect, or another doubt; inactive means no such curve, though single readings can be large; an effect the other way counts as inactive or inconclusive.

SMILES	ELG1 genotox	Rab9 prom act	NPC1 promoter act	FLuc modulator	SMN2 splice enh	Luc counter
CC(=O)CSc1ncnc2sc3c(c12)CCC(C)C3 (centres undefined)	-	-	-	15µM	-	-
CCC(=O)c1ccc(OCC(=O)Nc2ccc3c(c2)OCCO3)cc1	-	.	.	.	.	.
COc1ccccc1NC(=O)CSc1nc2nc(C)cc(C)c2c(=O)[nH]1	-	-	-	-	3.55µM	-
Cc1ccc2c(Cl)c(C(=O)NCCc3ccccc3)sc2c1	?	2.51µM	3.55µM	6.01µM	15.8µM	-
CC(=O)Nc1cc2nn(-c3ccccc3)nc2cc1Cl	1.3µM	0.5µM	0.56µM	1.5µM	11µM	-
O=C(Cc1c(F)cccc1Cl)Nc1ccncc1	-	-	-	-	-	-
COc1ccc(C(=O)Nc2ccc(NC(=O)c3cccc(OC)c3)cn2)cc1	-	-	-	-	.	.
CCn1c(C)nc2cc(NC(=O)Nc3cccc(C(C)=O)c3)ccc21	-	?	2.8µM	1.5µM	.	.
O=C(NCc1ccon1)C1CCC(=O)N(CCc2cccc(F)c2)C1 (centres undefined)	-	-	-	-	.	.
CCN1CCN(Cc2ccc(NC(=O)Nc3ccc(OC)cc3)cc2)CC1	?	-	-	?	-	-
Cc1ccc2c(nc3s/c(=C/c4cccs4)c(=O)n32)c1C	16µM	3.5µM	-	1.9µM	?	-
O=C(CCCN1C(=O)c2cccnc2Oc2ccc(Cl)cc21)NCc1ccccc1F	.	.	.	-	.	.
CC(=O)c1ccc(NC(=O)c2cc(C)nc3c2c(C)nn3-c2ccc(C)cc2)cc1	.	.	.	-	.	.
CCOC(=O)C1CCN(C(=O)C2CCN(c3nnc(-n4cccc4)s3)CC2)CC1	-[9.26 µM]	-	-	-	.	.
O=C(Nc1ccc2c(c1)OCO2)c1cncc(Br)c1	-	?	?	27µM	-	-
Cc1cc(C(=O)Nc2sc(C)c(C)c2C#N)no1	11µM	-	-	19µM	.	-
Cc1[nH]c(=O)[nH]c(=O)c1S(=O)(=O)Nc1ccc(F)cc1Cl	-	-	-	-	.	.
COC(=O)CSc1nc2cc3c(cc2cc1C)OCCO3	-	-	-	-	-	-
Clc1ccc(-c2cc(CSc3ccccc3)on2)cc1	?	3.16µM	4.47µM	2.39µM	12.6µM	-
c1ccc(Sc2ncnc3c2oc2ccccc23)nc1	?	?	?	21µM	-	-
CCn1c(-c2ccccc2)csc1=Nc1ccc(O)cc1	?	2.24µM	2.82µM	8.49µM	?	-
Cc1ccc(-c2cc3ccccc3nc2N2CCCC2)cc1	-	-	-	-	-	-
CCOc1ccc(C(=O)NCCn2cc(SCC(=O)NCCc3ccc(OC)c(OC)c3)c3ccccc32)cc1	.	.	.	?	-	.
COc1cc(C(=O)Nc2ccc3c(c2)OCCO3)ccc1OC(C)C	?	3.2µM	?	7.6µM	11µM	-
Clc1ccc(-c2cccs2)nn1	-	-	-	-	-	-
SMILES	ELG1 genotox	Rab9 prom act	NPC1 promoter act	FLuc modulator	SMN2 splice enh	Luc counter
CC1CCc2[nH]c3ccc(C(=O)NCC4CCCO4)cc3c2C1 (centres undefined)	-	?	-	9.53µM	.	.
COc1ccccc1CNC(=O)CSc1nc(C)cs1	-	-	-	-	-	-
CCOc1ccccc1NC(=O)CN(c1ccc(OC)cc1)S(=O)(=O)c1c(C)[nH]c(=O)[nH]c1=O	-	-	-	-	.	.
COc1ccc2cc(C(=O)N3CCc4ccccc43)[nH]c2c1	?	4µM	?	0.95µM	.	.
CC1=NN(c2ccccc2)C(=O)[C@@H]1N=Nc1ccc(S(N)(=O)=O)cc1	.	.	.	.	-[9.22 µM]	-[7.66 µM]
CCCCN1C(=O)C(=O)N(CC(=O)N2CCN(c3ccccc3)CC2)C1=O	-	-	-	-	.	.
CC1CCN(S(=O)(=O)c2ccc3c(c2)N(CC(=O)NCc2ccccc2Cl)C(=O)CS3)CC1	.	.	.	-	.	.
O=C(CC(Nc1ccc(F)cc1)C(=O)OCC(=O)c1cccs1)c1ccccc1 (centres undefined)	?	4.47µM	?	?	?	-
CS(=O)(=O)c1ccc2nc(NC(=O)c3cccc(Cl)c3)sc2c1	-	-[1.84 µM]	-	?	.	.
O=S1(=O)CCN2C(=N1)Sc1c2ccc2c1CCCC2	?	-	-	15.1µM	-	-
CC(=O)c1cccc(NC(=O)CSc2ccc(-c3ccc4c(c3)OCO4)nn2)c1	-	?	-	?	-	-
CCOC(=O)CSc1nc2ccc(C)cc2cc1C#N	2.31µM	1.41µM	2.82µM	12µM	15.8µM	-
CCN(CC)c1ccc(/C=N/NC(=O)Nc2ccccc2)cc1	-	3.16µM	3.98µM	5.36µM	20µM	-
O=C(COCc1cc(-c2ccc3c(c2)OCO3)on1)N1CCCCC1	?	?	?	19µM	.	.
Cc1nc2ccc3nc(NC(=O)c4ccc5c(c4)OCCO5)sc3c2s1	-	-	-	?	-	-
CCCCc1ccc(NC(=O)CC(C)=O)cc1	?	-	-	-	-	-
COc1ccc(-c2cc(C(=O)O)n(Cc3ccccc3)n2)cc1	.	.	.	?	-	.
O=C(Nc1ccc2sccc2c1)c1ccc(Cl)s1	1.46µM	1µM	1.41µM	0.675µM	7.08µM	-
Cc1ccc2c(c1)N(C(=O)CCC(=O)NCc1cccc(F)c1)CCO2	-	-	-	-	.	.
N#Cc1ccccc1OCC(=O)NCC(c1cccs1)N1CCOCC1 (centres undefined)	-	-	-	-	.	.
Cc1cc(C(=O)COC(=O)c2ccc3c(c2)NC(=O)CS3)c(C)n1CC1CCCO1 (centres undefined)	-	-	-	15µM	-	-
CCOC(=O)c1cnn(-c2nc(-c3ccccc3)cs2)c1C(F)(F)F	-	-	-	?	-	-
CCCCn1c(N)c(N(Cc2ccccc2OC)C(=O)C(C)C)c(=O)[nH]c1=O	-	-	-	-	.	.
Cc1ccc(C)c(CN2C(=O)N(c3cc(Cl)ccc3C)S(=O)(=O)c3ccccc32)c1	.	.	.	-	.	.
COc1ccc(-c2nc3ccccc3s2)cc1O	0.65µM	-	?	0.15µM	-	-
CCOC(=O)Nc1nc(-c2ccc(F)cc2F)cs1	-	?	?	19µM	-	-

Compound activity as filed in PubChem.
